Laboratory results as given in PubChem BioAssay AID1662 (Broad Institute, 2009).
In all, about 300,000 compounds went through this assay and about 4,000 (1.3%) were called active. Shown is part of a subset that was picked to be rich in actives. Unmarked numbers belong to inactive results.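 How the source made its calls: active means mean replicate score, as percent of positive control median, at least 50; inconclusive means mean below 50 but one replicate at or above 50; inactive means mean and every replicate below 50.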

Assay: kanamycin survival loss of SKKanGAS strain – BacTiter-Glo luminescence, streptokinase expression inhibitor project, primary screen (AID 1662);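 further: strain carries kanamycin resistance gene driven by streptokinase promoter and grows in 40 µg/ml kanamycin; loss of luminescence reflects streptokinase promoter inhibition or plain growth inhibition; 0% = median of DMSO wells and 100% = positive control at its reference dose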
Conditions: S. pyogenes SKKanGAS, kanamycin growth, 6 h, at 7.5 µM, hits give high values

SMILES | inhibition
c1ccc(-c2cc(N3CCCCC3)c3ccccc3n2)cc1 | 13.6%
Oc1ccc(/C=N/N(Cc2ccccc2)c2ccccc2)cc1 | 77.6% (active)
CCOC(=O)c1cc2c(=O)n3ccccc3nc2n(CC(C)C)c1=NC(=O)c1c(-c2c(F)cccc2Cl)noc1C | 18.2%
Cc1cc(C)cc(OCC(=O)Nc2cc(NC(=O)COc3cc(C)cc(C)c3)cc(C(=O)O)c2)c1 | 26%
Cc1c(C(N)=O)sc2ncn(CCOc3ccccc3)c(=O)c12 | 2.66%
CCCCCC(=O)NC(=S)NNC(=O)c1ccc([N+](=O)[O-])cc1 | 21.9%
Cc1ccccc1NC(=O)CSc1nc2ccc(Nc3nc(N4CCOCC4)nc(N4CCOCC4)n3)cc2s1 | 15.9%
COCC1CCN(C(=O)CCc2nnc(C3(c4ccc(Cl)cc4)CCC3)o2)C1 (stereo not drawn) | 49.5% (active)
Cc1ccc(C(=O)O)cc1NC(=O)c1ccc(Cn2nc(C)c(Cl)c2C)o1 | 5.19%
CCOC(=O)C(C)n1cnc2sc(C)c(C)c2c1=O (stereo not drawn) | 2.1%
O=C(CN1C(=O)NC2(CCCC2)C1=O)NCC1CCCO1 (stereo not drawn) | -1.73%
CC1=NNC(=O)C1CCC(=O)N/N=C\c1cccc(Cl)c1 (stereo not drawn) | 4.3%
COc1cc(NS(=O)(=O)c2ccc(N/C=C(\C=O)c3nc4cc(Cl)ccc4o3)cc2)nc(OC)n1 | 22%
O=C(Nc1c2c(nn1-c1ccccc1)CS(=O)(=O)C2)C1CCCC1 | -3.29%
N#C/C(=C(/O)COc1cccc2ccccc12)c1nc2ccccc2[nH]1 | 7.13%
Cc1sc2nc(SCCO)n(-c3ccccc3)c(=O)c2c1C | 7.52%
COc1ccc(C(CNC(=O)c2ccc(S(=O)(=O)Nc3ccccc3C)cc2)N2CCOCC2)cc1 (stereo not drawn) | -13.5%
Cc1c(CN2CCC(n3nccc3NC(=O)CCc3ccccc3)CC2)cnn1C | 1.52%
C=CCSc1nc2c(c(=O)[nH]c(=O)n2C)n1Cc1ccccc1 | -11.2%
Cc1cccc(-n2c(SCC(N)=O)nc3c(c2=O)C2(CCCCC2)Cc2ccccc2-3)c1 | 13.1%
O=C(Nc1nnc(C2COc3ccccc3O2)o1)c1ccc(F)cc1 (stereo not drawn) | 103% (active)
Cc1ccc(S(=O)(=O)N2CCC(C(=O)OCC(=O)N(C)c3ccccc3)CC2)cc1C | -2.14%
CC(OC(=O)CNC(=O)c1ccc(Cl)c([N+](=O)[O-])c1)C(=O)NCc1ccco1 (stereo not drawn) | -7.18%
COc1ccc(-c2cc(-c3ccc(N)cc3)nc(N)c2C#N)cc1OC | 9.35%

SMILES | inhibition
COc1ccc(N(C(=O)c2snc(C(N)=O)c2N)C(C(=O)NC2CCCC2)c2ccco2)cc1OC (stereo not drawn) | 2.77%
CC1Cn2c(nnc2-c2cccs2)S1 (stereo not drawn) | -5.31%
Cc1noc(C)c1CSCC(=O)Nc1ccc(Br)cc1Cl | 32.2%
COc1ccc(C(=O)NNC(=S)NC(=O)c2ccccc2[N+](=O)[O-])cc1 | -1.63%
CCn1c(SCC(=O)Nc2ccc(S(=O)(=O)Nc3onc(C)c3C)cc2)nnc1-c1ccccc1 | -0.983%
O=C(NCCN1CCOCC1)c1cc(-c2cccs2)nc2ccccc12 | -10.4%
COc1ccc(C(CNC(=O)c2cccc(NS(=O)(=O)c3ccc(C)c(F)c3)c2)N2CCCC2)cc1 (stereo not drawn) | -16%
CC(C)N1CCC(=NNc2ccc([N+](=O)[O-])cc2S(=O)(=O)N2CCOCC2)CC1 | 17.1%
O=C(Nc1ccccc1)c1nnsc1S(=O)(=O)c1ccc(Cl)cc1 | 85.8% (active)
CC1CCCCN1S(=O)(=O)c1ccc(C(=O)Nc2nnc(-c3cccs3)o2)cc1 (stereo not drawn) | 99.8% (active)
CC(=O)Nc1ccc(/C=N/NC(=O)c2cccs2)cc1 | 5.44%
N#C/C(=C(/O)Cc1cccc2ccccc12)c1nc2ccccc2s1 | 79.1% (active)
Cc1nnc(SCC(=O)Nc2cccc(N)c2)n1-c1ccccc1 | 8.19%
CCc1cc(=O)oc2c(C)c(OCC(=O)N3CC[C@@]4(O)CCCC[C@H]4C3)ccc12 | -5.4%
CSc1ccc(S(=O)(=O)Nc2cccc(F)c2)cc1 | 7.04%
Cc1cc(N/N=C\c2ccc(Br)cc2)nc(-n2nc(C)cc2C)n1 | 102% (active)
O=C1c2ccccc2-c2ncnc3c(N4CCOCC4)cc(N4CCOCC4)c1c23 | 13.7%
COc1ccc(-n2c(SCC(=O)Nc3ccc4c(c3)OCO4)nnc2C(C)N2CCCCC2)cc1 (stereo not drawn) | -5.05%
O=C(COC(=O)c1ccc(Oc2ccccc2)cc1)Nc1nnc(-c2ccccc2)o1 | 79.8% (active)
O=C(Nc1ccc(Cl)cn1)Nc1cccs1 | -3.53%
COC(=O)C1=C(C)NC(=O)CC1c1ccccc1OC (stereo not drawn) | 4.98%
O=[N+]([O-])c1ccc(N(CCO)Cc2ccccc2)c([N+](=O)[O-])c1 | 4.42%
COc1ccc(N2CCN(CCCNC(=O)C3CCN(S(=O)(=O)N4CCOCC4)CC3)CC2)cc1 | 0.276%
Cc1cccc(C(=O)NCCCN(C)CCCNC(=O)c2cccc(C)c2)c1 | -2.44%

SMILES | inhibition
Nc1nonc1-n1nnc(C(=O)N/N=C/c2ccccc2O)c1CN1CCCC1 | -2.71%
COc1cc(C)c(S(=O)(=O)N2CCOCC2)c(C)c1C | 0.811%
CC(C)(C)NC(=O)CN(C(=O)c1ccc(Cl)nc1)c1cccc2ccccc12 | -17.5%
NNC(=O)c1ccc(COCC(F)(F)C(F)F)cc1 | -2.77%
Cc1cccc(CSc2nnc(NC(=O)CSc3nnc(C)s3)s2)c1 | 7.83%
Cc1cccn2c(CNCC(C)Oc3cccnc3)c(C(=O)N3CCOCC3)nc12 (stereo not drawn) | -4.82%
Oc1ccc2ccccc2c1N=Nc1nccs1 | 106% (active)
CN(C)c1ccc(/C=N/N(Cc2ccccc2)c2ccccc2)cc1 | -5.9%
O=C(Nc1ccc(C(=O)N2CCCCC2)cc1)c1cccc([N+](=O)[O-])c1 | 6.65%
O=C(O)c1cccc(S(=O)(=O)Nc2ccc(O)cc2Sc2nc3ccccc3s2)c1 | 8.92%
CCS(=O)(=O)Nc1cccc(-c2cc(-c3ccccc3)c3cc(C)ccc3n2)c1 | 97.3% (active)
CSc1c(SCc2ccccc2)cnn(Cc2ccccc2)c1=O | 66.2% (active)
O=C(Nc1ccccc1F)c1ccccc1-c1ccc(C(F)(F)F)cc1 | -10.9%
CC(C)CC[n+]1ccn(C2=C([O-])c3ccccc3C(=O)/C2=N\S(=O)(=O)c2ccccc2)c1 | 62.6% (active)
Nc1nonc1-n1nnc(C(=O)N/N=C/c2cc(Br)ccc2O)c1CSC1=NCCS1 | 107% (active)
O=C(O)c1ccc(NS(=O)(=O)c2ccc3c(c2)C(=O)c2cc(S(=O)(=O)Nc4ccc(C(=O)O)cc4)ccc2-3)cc1 | 7.11%
COc1ccc(OC)c(NC(=O)c2ccc3c(c2)CCN3S(C)(=O)=O)c1 | -4.51%
O=[N+]([O-])c1cc(Br)c(O)c(/C=N/Nc2nc3ccccc3s2)c1 | 92% (active)
C[C@H]1[C@H]2c3nc4ccccc4n3C[C@H]1ON2C1CCCCC1 | -3.38%
Cc1c(Cl)c([N+](=O)[O-])nn1CCCC(=O)Nc1cc(Cl)ccc1Cl | -2.88%
Nc1c(Cl)cc(-c2csc(N3CCCC3c3nc4cc(Cl)c(Cl)cc4n3CCOCCO)n2)cc1Cl (stereo not drawn) | 62.1% (active)
CCOCCCNC(=S)N1CCC(NC(=O)C2CCCCC2)CC1 | -0.571%
COc1ccc(CCNC(=O)CSc2nc3[nH]ncc3c(=O)n2-c2cccc(C(F)(F)F)c2)cc1OC | -2.08%
COC(=O)C1[C@H]2SC(C)(C)C(C(=O)OC)N2C(=O)N1Cc1nc2ccccc2s1 (stereo partly drawn) | 6.63%

SMILES | inhibition
O=C(NCCS(=O)(=O)N1CCN(c2ccccc2)CC1)c1ccco1 | -0.162%
O=S(=O)(c1cccc(-c2cn3ccccc3n2)c1)N1CCCC1 | -3.54%
COc1ccc2[nH]c(=O)c(CNc3ccc(C)c(C)c3)cc2c1 | 26.7%
O=C(Nc1nnc(-c2ccc(Cl)cc2)o1)c1ccccc1Br | 93.9% (active)
CC(C)Oc1ccc(/C=N/NC(=O)c2nnn(-c3nonc3N)c2CN(C)C2CCCCC2)cc1 | 18.9%
CSc1nc2ccccc2c(=O)n1Cc1ccc(F)cc1 | 18.7%
CC(=O)Nc1cccc(C(=O)OCC(=O)Nc2nnc(-c3ccccc3)o2)c1 | 13.3%
CCOC(=O)c1ccc(NC(=O)c2nc[nH]c2C(=O)N[C@@H](CCCCNC(=O)OC(C)(C)C)C(=O)OC(C)(C)C)cc1 | 50.8% (active)
Cc1ccccc1NC(=O)C1CCCN(C(=O)NCc2ccccc2)C1 (stereo not drawn) | -1.35%
CC(=O)Nc1nc(N(C)C)nc(N(C)C)n1 | 2.59%
COc1ccccc1-c1nc(SC)n[nH]1 | -1.68%
CCn1cc(CCC(=O)NCc2ccc(F)cc2)c2ccccc21 | 0.859%
Cc1ccccc1-n1c(SCC(=O)Nc2cccc3ccccc23)nc(O)cc1=O | 18.6%
NNc1nc2c(Cl)cccc2s1 | -7.59%
Oc1ccc(C2Nc3cccc4cccc(c34)N2)cc1 | 3.2%
CC(C)(C)n1nnc(CCc2nnn(C(C)(C)C)n2)n1 | -4.02%
O=C(CCn1c(=O)[nH]c2ccccc2c1=O)NCCCN1CCN(c2cccc(Cl)c2)CC1 | 2.26%
CCO[C@@H]1OC(C(N)=O)=C[C@H](c2ccc(Br)cc2)[C@H]1CCCO | 0.82%
CC(=O)Nc1nc2ccccc2n1Cc1ccc(C)cc1 | 24.3%
O=c1c([N+](=O)[O-])cccn1Cc1ccc(F)cc1Cl | 55.4% (active)
FC(F)Oc1ccccc1C1CC(c2ccc(Br)s2)Nc2ncnn21 (stereo not drawn) | 59.5% (active)
